High-throughput results deposited in PubChem BioAssay by National Center for Advancing Translational Sciences (NCATS).
Sampled rows, rich in hits. Any-hit rate of the full collection: about 2.2%.
Pin1 inhibitor – inhibitors of human Pin1; Q13526; Pin1 FP peptide displacement, HiFluor488, 10 min; Potency, µM (highest dose often 115 µM), inactives show at the top dose activity, negative = inhibition, actives largely listed as inhibitors; hit rate 0.009% among 390,000; active = well fitted inhibition curve with a large enough effect in the polarisation, with a control signal flat, not every such curve was filed as active; inconclusive = small, poorly fitted or top-dose-only effect, or effect the other way, or a change in a side signal; inactive = no such curve, though single readings can be large or run the other way; the % refers to the polarisation; also: % is scaled to controls: 0 for no effect and ±100 for the full control effect
Target sequence (Q13526 whole entry, looked up): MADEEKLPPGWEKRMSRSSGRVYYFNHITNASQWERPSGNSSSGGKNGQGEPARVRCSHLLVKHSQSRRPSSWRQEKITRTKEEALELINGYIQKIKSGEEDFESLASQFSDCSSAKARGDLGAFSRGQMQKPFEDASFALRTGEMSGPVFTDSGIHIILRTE
A549 tox-1 – counter-screen for Nrf2 inhibitors: cytotoxicity in A549 cells. hit rate 0.16% among 390,000. A549 ARE-Fluc cells, CellTiter-Fluor viability, 18-24 h. Potency, µM (top dose mostly 46 µM), for the others: top-dose activity change, negative = cytotoxicity, usual class: inhibitors; also: % is scaled to controls: 0 for no effect and ±100 for the full control effect
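A549 ARE_Fluc cells in 5% FBS OPTI-MEM were exposed to compounds in concentration-response for 18-24 h at 37 deg C. Viability was read by CellTiter-Fluor fluorescence (Ex 405/Em 525) after 30 min, before the luciferase read.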
Nrf2 activator – activates Nrf2 signaling. hit rate 0.31% among 410,000. Potency, µM (doses to about 46.1 µM), for inactives: top-dose activation, hits mostly activators. AREc32 ARE-luciferase reporter (MCF7-derived line), luminescence, 24 h. AID 624171; also: % of control where 0% means no effect; nearly all actives have a fitted effect of over 65% in size
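Luciferase luminescence (Steady-Glo, 30 min at room temperature) served as the read-out of ARE activation in AREc32 cells treated with compounds for 24 hr at 37 deg C.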
Nrf2 block – inhibitors of Nrf2 signaling; Potency, µM (series often up to 46 µM), for the others: top-dose activity change, negative = inhibition, usual class: inhibitors; A549 ARE-Fluc reporter, luciferase luminescence, 18-24 h; AID 504444; hit rate 2.1% among 360,000; also: % is scaled to controls: 0 for no effect and ±100 for the full control effect; nearly all actives have a fitted effect of over 60% in size
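In this cell-based qHTS, ARE-driven firefly luciferase in A549 cells reports Nrf2 activity; the luminescent signal after BugLite lysis is the measured value, with a prior CellTiter-Fluor read for cell health.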
FLuc counter 3 – firefly luciferase inhibition, Nrf2 hit validation; Potency, µM (titrated, usually from 57.5 µM), inactives show top-dose activity change, negative = inhibition, usual class: inhibitors; shares compounds with Nrf2 block; hit rate 4% among 1,400; purified firefly luciferase, luminescence inhibition; also: % is scaled to controls: 0 for no effect and ±100 for the full control effect; nearly all actives have a fitted effect of over 65% in size
Target sequence (P08659 whole entry, looked up): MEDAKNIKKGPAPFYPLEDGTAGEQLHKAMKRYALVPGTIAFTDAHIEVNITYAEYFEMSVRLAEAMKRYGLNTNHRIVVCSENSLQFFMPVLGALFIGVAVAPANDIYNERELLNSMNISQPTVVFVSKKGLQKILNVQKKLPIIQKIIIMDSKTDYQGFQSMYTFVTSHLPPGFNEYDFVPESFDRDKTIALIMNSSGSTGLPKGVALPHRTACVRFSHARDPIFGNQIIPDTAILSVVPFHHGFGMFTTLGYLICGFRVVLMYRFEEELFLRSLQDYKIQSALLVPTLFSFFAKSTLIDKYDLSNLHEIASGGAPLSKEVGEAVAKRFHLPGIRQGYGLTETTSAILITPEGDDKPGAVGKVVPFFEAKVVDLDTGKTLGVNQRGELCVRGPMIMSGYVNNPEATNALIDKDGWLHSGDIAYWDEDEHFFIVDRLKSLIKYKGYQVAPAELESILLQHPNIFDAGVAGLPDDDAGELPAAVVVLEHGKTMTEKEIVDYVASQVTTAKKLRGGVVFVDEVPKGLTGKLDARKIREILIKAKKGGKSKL
A549 tox-2 – A549 cytotoxicity, Nrf2 inhibitor counterscreen. shares compounds with Nrf2 block. A549 ARE-Fluc cells, cytotoxicity counterscreen. Potency, µM (series often up to 46.1 µM), for inactives: top-dose activity change, negative = cytotoxicity, most hits filed as inhibitors. hit rate 2% among 1,400. AID 720523;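 also: cells exposed to compounds for 18 to 24 hours; % is scaled to controls: 0 for no effect and ±100 for the full control effect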
ARE-Fluc inh – Nrf2 inhibition confirmed, A549 ARE-luciferase; A549 ARE-firefly luciferase reporter, luminescence; shares compounds with Nrf2 block; Potency, µM (titrated, usually from 46.1 µM), for the others: top-dose activity change, negative = inhibition, actives largely listed as inhibitors; AID 720524; hit rate 74% among 1,400; also: % is scaled to controls: 0 for no effect and ±100 for the full control effect; nearly all actives have a fitted effect of over 65% in size
Active calls of the source: *; ? = inconclusive; . = no result given. Unless noted, calls follow the shape of the dose curve; as a rule, active = well fitted curve in the direction sought with a large enough effect; inconclusive = small, poorly fitted or top-dose-only effect, or another doubt; inactive = no such curve, though single readings can be large; an effect the other way counts as inactive or inconclusive. Potency is read from the fitted curve at half-maximal effect.

SMILES	Pin1 inhibitor	A549 tox-1	Nrf2 activator	Nrf2 block	FLuc counter 3	A549 tox-2	ARE-Fluc inh
O=C(c1cc2nc(-c3ccc(F)cc3)cc(C(F)(F)F)n2n1)N1CCCCC1c1cccnc1 (stereo not drawn)	-1.7%	?	5.3%	4.61µM*	-25.7%	-26.0%	6.51µM*
CC(=O)Nc1nnc(SCc2cc(=O)c(OC(=O)c3ccccc3)co2)s1	-0.6%	-2.6%	-0.2%	1.2%	.	.	.
CCc1ccc2nc(N3CCN(C(=O)c4ccccc4)CC3)sc2c1	-2.5%	-9.0%	-0.2%	.	.	.	.
CN1/C(=C\C=[N+](C)c2ccccc2)C(C)(C)c2ccccc21	-2.3%	9.2µM*	2.2%	0.82µM*	1.9%	?	1.16µM*
Cc1ccc(C(=O)Oc2coc(CSc3nnc(NC(=O)c4cccs4)s3)cc2=O)cc1	61.9%	-0.5%	-1.4%	6.51µM*	?	0.9%	4.61µM*
COC(=O)c1nc2n(n1)C(c1cc(OC)ccc1OC)C(C(=O)Nc1ccc(C)cc1C)=C(C)N2 (stereo not drawn)	-1.1%	2.5%	0.0%	4.4%	.	.	.
N#Cc1nc(Nc2ccc(F)cc2)nc(NC2CCCC2)n1	-3.3%	-15.5%	.	-13.4%	.	.	.
Cc1cccc(NC(=O)CN2C(=O)C(c3ccc(F)cc3)=NC23CCCCCC3)c1	2.8%	-18.0%	0.1%	-24.1%	.	.	.
CC(=O)C1(O)CCC2C3CC(C)C4=CC(=O)C=CC4(C)C3(F)C(O)CC21C (stereo not drawn)	-9.7%	-5.6%	0.3%	0.0326µM*	1.7%	-0.8%	0.0651µM*
Cc1ccc(C(=O)Nc2nnc(SCc3cc(=O)n4ccc(C)cc4n3)s2)cc1	-0.2%	2.6%	-0.1%	.	.	.	.
C[C@H]1C[C@H]2[C@@H]3CCC4=CC(=O)C=C[C@]4(C)[C@@]3(Cl)[C@@H](O)C[C@]2(C)[C@@]1(O)C(=O)CO	-5.8%	-22.9%	0.7%	0.0146µM*	3.2%	-9.9%	0.0146µM*
CCc1cccc(C)c1NC(=O)CCCn1c(C)c2cnn(-c3ccccc3)c(=O)c2c1C	1.1%	-0.8%	3.4%	-5.6%	.	.	.
Cc1ccc(-c2c[n+]3c(n2-c2ccccc2)CCC3)cc1	-0.9%	-10.0%	2.0%	6.51µM*	1.6%	-4.6%	13µM*
CCC(CC)C(=O)OCC(=O)C1(O)CCC2C3CCC4=CC(=O)CCC4(C)C3C(O)CC21C (stereo not drawn)	4.2%	-5.2%	0.5%	0.326µM*	3.4%	-10.8%	0.103µM*
CC(C)NS(=O)(=O)c1ccc(NC(=S)NC(=O)c2ccc(-c3ccccc3)cc2)cc1	2.8%	-5.0%	-0.2%	2.06µM*	-1.5%	-9.1%	4.61µM*
COc1ccc([S+](=O)([O-])N2CCN([S+](=O)([O-])c3ccc4c(c3)OCCO4)CC2)c(OC)c1	23.2%	1.0%	.	-8.4%	.	.	.
CC(=O)c1cc(-c2ccccc2)n(CC(=O)NCc2ccccc2C)c1C	10.3%	5.8%	-0.2%	6.2%	.	.	.
Brc1ccc(C[n+]2ccccc2)cc1	-6.1%	-6.5%	0.2%	2.59µM*	-0.5%	-6.7%	4.11µM*
Cc1ccc(C(=O)NNc2ncnc3c2cnn3C)cc1	-0.3%	-7.1%	-0.7%	9.7%	.	.	.
CCOc1ccc2nc(C)cc(Nc3ccccc3OCC)c2c1	32.7%	-13.3%	8.5%	-6.0%	.	.	.
NC(=O)C1CCN(c2nc(-c3ccc4c(c3)CCO4)cs2)CC1	20.8%	.	.	.	.	.	.
Cc1ccc(NC(=O)c2ccc(CN3CCc4ccccc4C3)cc2)cc1	-5.1%	-14.4%	5.5%	?	.	.	.
Nc1ncnc2c1[nH]c(=S)n2C1OC(CO)C(O)C1O (stereo not drawn)	0.3%	-3.2%	.	9.8%	.	.	.
COc1ccc(-c2nc(CSCC(=O)N3CCN(c4ccccc4)CC3)c(C)o2)cc1	?	?	-0.6%	2.59µM*	-17.3%	-22.3%	?
N=c1ccn2c(n1)OC1C(O)[C@@H](CO)O[C@H]12 (stereo partly drawn)	22.1%	2.2%	.	0.164µM*	-1.9%	-1.2%	.
SMILES	Pin1 inhibitor	A549 tox-1	Nrf2 activator	Nrf2 block	FLuc counter 3	A549 tox-2	ARE-Fluc inh
COc1ccc(CN(C)c2ccc(S(=O)(=O)N3CCN(C)CC3)cc2[N+](=O)[O-])cc1OC	?	-3.1%	-0.5%	1.3µM*	-28.4%	1.7%	?
COc1cc(OC)cc(-c2cc3nc(C)c(CCC(=O)O)c(C)n3n2)c1	2.2%	-0.4%	-4.6%	1.46µM*	10.7µM*	3.6%	2.59µM*
COCc1cc(=O)n2[nH]cc(-c3ccccc3)c2n1	1.7%	-3.5%	1.9%	4.9%	.	.	.
COc1ccc(CCNS(=O)(=O)c2cc3c4c(c2)C(C)C(=O)N4CCC3)cc1OC (stereo not drawn)	-11.7%	?	-0.5%	?	.	.	.
Cc1ccc(C(=O)Nc2nc(-c3ccccn3)cs2)cc1S(=O)(=O)N1CCOCC1	1.1%	?	0.1%	8.2µM*	10.7µM*	?	1.64µM*
CN(CC(=O)Nc1ccc(F)c(Cl)c1)S(=O)(=O)c1cccc2nsnc12	2.2%	-14.4%	-0.5%	25.9µM*	.	.	.
CC12C=CC(=O)C=C1CCC1C3CCC(O)(C(=O)CO)C3(C)CC(O)C12F (stereo not drawn)	-3.5%	-4.9%	2.4%	0.0103µM*	4.2%	-8.2%	0.0103µM*
Nc1c(S(=O)(=O)c2ccccc2)c2nc3ccccc3nc2n1/N=C/c1ccco1	27.2%	-19.5%	0.2%	5.8µM*	?	-24.9%	2.06µM*
C[n+]1c(/C=C/c2ccc(F)cc2)ccc2ccccc21	.	.	.	.	?	-21.5%	8.2µM*
